# Test results from ChEMBL document CHEMBL1961873, “Compounds: GSK PKIS; Assays: Nanosyn kinase panel” (2012).
# Tests used:
# [1] = biological target: Serine/threonine-protein kinase 26 (Homo sapiens) (UniProt Q9P289); details: at 1 µM;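 further: mean inhibition of MST4 kinase activity, reported from the GSK PKIS inhibitor-set screening panel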
# [2] = biological target: Serine/threonine-protein kinase PAK 1 (Homo sapiens) (UniProt Q13153); details: at 0.1 µM
# [3] = biological target: Serine/threonine-protein kinase PAK 1 (Homo sapiens) (UniProt Q13153); details: at 1 µM
# [4] = biological target: Serine/threonine-protein kinase PAK 2 (Homo sapiens) (UniProt Q13177); details: at 0.1 µM
# [5] = biological target: Serine/threonine-protein kinase PAK 2 (Homo sapiens) (UniProt Q13177); details: at 1 µM
# [6] = biological target: Serine/threonine-protein kinase PAK 3 (Homo sapiens) (UniProt O75914); details: at 0.1 µM
# [7] = biological target: Serine/threonine-protein kinase PAK 3 (Homo sapiens) (UniProt O75914); details: at 1 µM
# [8] = biological target: Serine/threonine-protein kinase PAK 5 (Homo sapiens) (UniProt Q9P286); details: at 0.1 µM
# [9] = biological target: Serine/threonine-protein kinase PAK 5 (Homo sapiens) (UniProt Q9P286); details: at 1 µM
# [10] = biological target: Serine/threonine-protein kinase PAK 6 (Homo sapiens) (UniProt Q9NQU5); details: at 0.1 µM
# [11] = biological target: Serine/threonine-protein kinase PAK 6 (Homo sapiens) (UniProt Q9NQU5); details: at 1 µM
# [12] = system: Tyrosine-protein kinase ABL1 (Homo sapiens), P00519 [E255K]; details: at 0.1 µM
# [13] = system: Tyrosine-protein kinase ABL1 (Homo sapiens), P00519 [E255K]; details: at 1 µM
# [14] = system: Tyrosine-protein kinase ABL1 (Homo sapiens), P00519 [H396P]; details: at 0.1 µM
# [15] = system: Tyrosine-protein kinase ABL1 (Homo sapiens), P00519 [H396P]; details: at 1 µM
# [16] = system: Tyrosine-protein kinase ABL1 (Homo sapiens), P00519 [M351T]; details: at 0.1 µM
# [17] = system: Tyrosine-protein kinase ABL1 (Homo sapiens), P00519 [M351T]; details: at 1 µM
# [18] = system: Tyrosine-protein kinase ABL1 (Homo sapiens), P00519 [Q252H]; details: at 0.1 µM
# [19] = system: Tyrosine-protein kinase ABL1 (Homo sapiens), P00519 [Q252H]; details: at 1 µM
# [20] = system: Tyrosine-protein kinase ABL1 (Homo sapiens), P00519 [T315I]; details: at 0.1 µM
# Sequence of Serine/threonine-protein kinase PAK 6 (Homo sapiens) (Q9NQU5 whole entry, looked up): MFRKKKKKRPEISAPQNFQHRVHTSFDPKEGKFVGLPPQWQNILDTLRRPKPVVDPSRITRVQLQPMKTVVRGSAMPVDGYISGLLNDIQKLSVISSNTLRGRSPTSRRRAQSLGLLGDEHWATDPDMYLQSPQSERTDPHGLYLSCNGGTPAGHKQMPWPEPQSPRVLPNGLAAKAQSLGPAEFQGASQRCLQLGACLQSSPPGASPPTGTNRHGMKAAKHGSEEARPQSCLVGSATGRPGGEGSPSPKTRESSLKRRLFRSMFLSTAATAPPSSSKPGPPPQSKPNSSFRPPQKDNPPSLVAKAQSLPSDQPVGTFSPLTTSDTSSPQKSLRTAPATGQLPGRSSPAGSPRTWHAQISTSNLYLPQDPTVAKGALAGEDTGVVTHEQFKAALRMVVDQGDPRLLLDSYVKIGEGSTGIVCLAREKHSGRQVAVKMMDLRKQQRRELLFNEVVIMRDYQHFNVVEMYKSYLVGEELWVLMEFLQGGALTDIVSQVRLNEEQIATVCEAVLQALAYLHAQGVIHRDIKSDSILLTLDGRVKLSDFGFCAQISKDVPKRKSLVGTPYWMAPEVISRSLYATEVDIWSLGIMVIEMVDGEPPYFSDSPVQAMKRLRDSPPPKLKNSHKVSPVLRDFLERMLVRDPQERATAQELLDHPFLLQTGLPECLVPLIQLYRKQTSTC
# Sequence of Serine/threonine-protein kinase PAK 2 (Homo sapiens) (Q13177 whole entry): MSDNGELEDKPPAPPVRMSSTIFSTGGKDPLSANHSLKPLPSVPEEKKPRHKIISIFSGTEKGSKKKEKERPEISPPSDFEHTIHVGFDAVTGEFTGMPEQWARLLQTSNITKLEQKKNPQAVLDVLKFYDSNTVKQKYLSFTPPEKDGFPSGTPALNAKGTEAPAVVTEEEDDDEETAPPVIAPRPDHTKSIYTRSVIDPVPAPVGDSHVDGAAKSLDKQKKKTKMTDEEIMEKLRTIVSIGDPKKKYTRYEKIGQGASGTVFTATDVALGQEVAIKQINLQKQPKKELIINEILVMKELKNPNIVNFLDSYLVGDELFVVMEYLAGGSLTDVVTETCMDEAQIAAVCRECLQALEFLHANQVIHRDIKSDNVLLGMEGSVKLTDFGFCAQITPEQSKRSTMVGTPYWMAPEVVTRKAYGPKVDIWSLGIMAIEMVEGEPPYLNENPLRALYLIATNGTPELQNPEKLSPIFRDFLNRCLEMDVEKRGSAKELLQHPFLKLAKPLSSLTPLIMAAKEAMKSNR
# Sequence of Serine/threonine-protein kinase PAK 3 (Homo sapiens) (O75914 whole entry, looked up): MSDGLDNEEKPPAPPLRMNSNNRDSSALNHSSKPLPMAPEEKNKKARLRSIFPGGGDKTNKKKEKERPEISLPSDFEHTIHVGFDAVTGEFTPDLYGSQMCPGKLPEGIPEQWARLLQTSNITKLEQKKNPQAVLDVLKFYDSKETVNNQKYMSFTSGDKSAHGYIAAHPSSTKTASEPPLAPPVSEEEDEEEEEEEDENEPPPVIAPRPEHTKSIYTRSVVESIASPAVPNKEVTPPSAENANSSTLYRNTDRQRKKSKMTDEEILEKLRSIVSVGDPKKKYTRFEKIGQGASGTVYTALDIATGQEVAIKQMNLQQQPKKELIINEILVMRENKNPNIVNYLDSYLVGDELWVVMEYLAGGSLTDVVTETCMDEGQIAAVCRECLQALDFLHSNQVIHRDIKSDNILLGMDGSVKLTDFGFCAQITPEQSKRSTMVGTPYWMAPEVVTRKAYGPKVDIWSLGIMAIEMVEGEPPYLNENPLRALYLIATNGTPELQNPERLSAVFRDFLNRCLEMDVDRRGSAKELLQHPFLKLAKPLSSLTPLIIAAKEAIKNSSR
# Sequence of Serine/threonine-protein kinase 26 (Homo sapiens) (Q9P289 2-416 limits assumed): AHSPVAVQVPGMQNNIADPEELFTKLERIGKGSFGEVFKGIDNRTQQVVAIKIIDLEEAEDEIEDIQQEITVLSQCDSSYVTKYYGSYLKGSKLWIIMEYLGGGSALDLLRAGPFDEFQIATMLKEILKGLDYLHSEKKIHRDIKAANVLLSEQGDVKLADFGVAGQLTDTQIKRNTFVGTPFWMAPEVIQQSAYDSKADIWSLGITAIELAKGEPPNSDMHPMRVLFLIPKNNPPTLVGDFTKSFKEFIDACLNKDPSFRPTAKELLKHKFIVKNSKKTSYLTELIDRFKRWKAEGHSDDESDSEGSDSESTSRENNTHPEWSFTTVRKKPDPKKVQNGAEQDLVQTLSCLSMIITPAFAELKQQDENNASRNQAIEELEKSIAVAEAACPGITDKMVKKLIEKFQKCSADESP
# Sequence of Serine/threonine-protein kinase PAK 1 (Homo sapiens) (Q13153 whole entry): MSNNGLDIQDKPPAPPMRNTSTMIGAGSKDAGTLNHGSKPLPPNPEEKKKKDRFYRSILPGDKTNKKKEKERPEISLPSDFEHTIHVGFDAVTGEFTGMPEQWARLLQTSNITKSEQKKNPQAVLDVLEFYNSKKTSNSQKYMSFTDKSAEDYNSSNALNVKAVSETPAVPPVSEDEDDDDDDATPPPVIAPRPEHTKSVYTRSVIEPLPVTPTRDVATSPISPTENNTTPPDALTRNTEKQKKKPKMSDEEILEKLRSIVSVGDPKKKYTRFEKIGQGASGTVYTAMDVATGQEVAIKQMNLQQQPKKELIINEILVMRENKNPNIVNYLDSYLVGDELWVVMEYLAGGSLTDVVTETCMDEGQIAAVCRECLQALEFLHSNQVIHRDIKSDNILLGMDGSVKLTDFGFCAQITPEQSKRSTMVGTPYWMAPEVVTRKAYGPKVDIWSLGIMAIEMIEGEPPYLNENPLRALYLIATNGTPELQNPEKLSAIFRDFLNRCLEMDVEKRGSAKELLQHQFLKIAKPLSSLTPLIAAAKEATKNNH
# Sequence of Serine/threonine-protein kinase PAK 5 (Homo sapiens) (Q9P286 whole entry, looked up): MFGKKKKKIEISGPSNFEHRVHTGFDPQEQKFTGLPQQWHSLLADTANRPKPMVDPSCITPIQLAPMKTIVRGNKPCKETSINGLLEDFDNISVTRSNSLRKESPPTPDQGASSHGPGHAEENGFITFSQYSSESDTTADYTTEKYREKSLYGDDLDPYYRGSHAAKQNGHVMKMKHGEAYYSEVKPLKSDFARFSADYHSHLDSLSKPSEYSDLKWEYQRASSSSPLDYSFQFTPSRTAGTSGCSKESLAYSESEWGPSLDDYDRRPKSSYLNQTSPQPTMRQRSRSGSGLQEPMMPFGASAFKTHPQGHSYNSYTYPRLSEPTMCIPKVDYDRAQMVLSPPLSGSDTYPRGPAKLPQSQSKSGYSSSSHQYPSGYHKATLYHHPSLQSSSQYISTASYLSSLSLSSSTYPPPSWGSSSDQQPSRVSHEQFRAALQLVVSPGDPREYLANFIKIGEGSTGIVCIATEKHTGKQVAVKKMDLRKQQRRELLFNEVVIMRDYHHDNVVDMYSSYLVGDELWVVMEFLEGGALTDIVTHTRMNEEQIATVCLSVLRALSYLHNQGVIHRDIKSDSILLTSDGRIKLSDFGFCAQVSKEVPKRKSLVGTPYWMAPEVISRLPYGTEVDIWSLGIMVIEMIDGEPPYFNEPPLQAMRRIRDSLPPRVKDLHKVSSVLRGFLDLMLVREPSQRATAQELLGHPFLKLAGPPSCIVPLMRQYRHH
Structure (SMILES),inhibition [1] [%],inhibition [2] [%],inhibition [3] [%],inhibition [4] [%],inhibition [5] [%],inhibition [6] [%],inhibition [7] [%],inhibition [8] [%],inhibition [9] [%],inhibition [10] [%],inhibition [11] [%],inhibition [12] [%],inhibition [13] [%],inhibition [14] [%],inhibition [15] [%],inhibition [16] [%],inhibition [17] [%],inhibition [18] [%],inhibition [19] [%],inhibition [20] [%]
CCn1c(-c2nonc2N)nc2c(C#CC(C)(C)O)nc(CN3CCCC3)cc21,7.65,0.14,2.33,-2.93,-0.92,-0.82,0.31,-4.5,-1.51,10.8,-0.08,0.01,0.44,0.09,0.68,-0.36,2.83,0.06,3.09,-0.43
CCCN1CCC(Oc2cc(Nc3nc(Nc4cccc(F)c4C(N)=O)c4cc[nH]c4n3)c(OC)cc2Cl)CC1,2.1,-3.06,1.83,-1.01,-0.56,-0.46,-0.24,6.57,3.44,2.36,6.18,-0.41,2.46,0.38,2.29,2.95,2.4,0.68,5.93,1.91
CC1=C(C(=O)Nc2ccc3[nH]ncc3c2)C(c2ccc(Cl)c(Cl)c2)CC(=O)N1 (stereo not given),-1.05,2.74,3.36,0.48,-0.06,0.86,0.53,4.97,-3.2,6.11,2.05,1.47,-1.52,1.38,0.16,1.24,1.38,3.45,3.33,1.44
Cc1cc(O)cc(C)c1/C=C/c1cncc(-c2nn[nH]n2)c1,0.45,6.83,7.1,2.28,2.67,4.55,5.43,1.47,-1.45,7.17,-4.74,17.8,79.3,21.5,79.8,17.1,79.9,23.1,81.6,2.2
NS(=O)(=O)c1ccc(N/N=C2\C(=O)Nc3ccc(C(=O)NCCc4c[nH]cn4)cc32)cc1,6.15,3.1,7.85,1.34,3.15,4.63,6.49,2.86,3.33,10.1,3.67,5.1,6.98,3.97,11.2,4.18,9.6,5.47,8.73,3.68
[O-][S+]1CCN(Cc2ccc(-c3ccc4ncnc(Nc5ccc(OCc6ccccc6)c(F)c5)c4c3)o2)CC1,5.46,1.29,5.06,0.28,-0.13,1.32,1.96,-1.94,-2.2,2.21,-0.59,1.66,2.97,2.03,0.51,2.17,0.04,1.58,0.89,1.21
COc1cc2ncn(-c3cc(O[C@@H](C)c4ccccc4Cl)c(C(N)=O)s3)c2cc1OC,-7.1,7.98,9.51,1.89,2.93,5.16,5.27,2.62,4.73,-0.86,-1.4,7.11,21.4,9.2,33.8,3.76,29.7,6.57,28.5,3.45
CC(=O)Nc1cccc(C#Cc2cncnc2Nc2ccc(OCc3cccc(F)c3)c(Cl)c2)n1,2.51,1.24,0.67,-0.89,-0.09,-0.61,-0.35,4.91,9.12,10.8,0.8,-0.61,-0.48,0.09,1.6,1.08,3.88,0.29,3.02,0.4
O=C1NC(=O)C(N2CCc3ccccc32)=C1c1ccc(Cl)cc1,-1.05,8.65,7.01,2.34,1.81,5.1,5.8,0.62,-2.87,2.3,-5.45,4.83,4.21,6.7,2.97,3.31,3.23,6.26,3.84,2.02
CCc1cccc(NC(=O)Nc2ccc(Oc3ccc4nc(NC(=O)OC)[nH]c4c3)cc2)c1,2.74,1.22,2.79,0.53,0.26,0.88,2.93,8.59,-2.14,15.4,1.29,6.09,14.3,34,51.8,48.6,57.9,48.4,60.8,40.6
NC(=O)c1ccc(-c2nc(-c3ccccn3)c(-c3ccc4c(c3)OCO4)[nH]2)cc1,2.93,4.04,5.77,0.67,1.08,2.68,2.97,-3.79,-0.72,-8.04,-5.81,3.49,4.45,1.34,6.63,0.6,3.86,0.7,3.91,1.95
COC(=O)Nc1nc2cc(Oc3cccc(NC(=O)Nc4cc(C(F)(F)F)ccc4F)c3)ccc2[nH]1,1.92,3.97,-1.03,-1.19,0.23,-1.11,-1.11,0.91,-5.17,6.44,-6.76,0.37,7.39,9.03,41.7,34.8,69.3,32.1,68.6,2.28
O=C(Nc1n[nH]c2nc(-c3ccco3)c(Br)cc12)C1CC1,-2.34,4.84,6.66,2.69,3.61,3.75,3.54,-1.27,-1.99,0.11,0.72,3.52,8.63,5.52,26.4,4.18,29.8,8.1,32.3,3.13
COc1cc(C=NNc2ncnc3c2cnn3-c2ccccc2)ccc1O,13.3,4.14,5.41,2.39,1.53,2.39,2.83,-3.08,0.18,5.73,2.62,24.9,77.9,40.3,84.9,40.1,88.5,50.5,88.7,32
Fc1cccc(COc2ccc(Nc3ncnc4sc(-c5cccs5)cc34)cc2Cl)c1,-0.58,1.63,1.64,-0.69,-1.1,-0.01,2.7,-2.5,-7.05,-3.68,-8.25,0.56,1.97,1.28,3.54,1.53,2.68,0.76,2.11,1.08
CC(C)=Cc1cccc2c1/C(=N/Nc1ccc(S(N)(=O)=O)cc1)C(=O)N2,35.5,-2.27,1.28,0.39,1.15,0.22,1.61,8.32,3.26,7.25,-0.47,1.22,9.2,2.39,13.8,2.77,26.6,3,18.2,0.99
Nc1ncnc2occ(-c3ccc(NC(=O)Nc4cccc(C(F)(F)F)c4)cc3)c12,-4.13,6.38,5.2,1.77,1.5,6.37,5.54,2.15,3.35,-0.62,-2.37,5.41,38.8,25.3,76.8,54.5,85.1,54.2,81.6,48.3
CCn1c(-c2nonc2N)nc2ccncc21,0.2,6.53,2.38,-0.38,1.82,0.96,1.02,-6.36,-8.04,-9.63,-3.52,1.78,-1.53,-0.24,-0.08,0.64,3.06,3.21,-0.21,-0.01
Nc1nc(-c2ccccn2)c(-c2ccc3ncccc3n2)s1,-0.98,3.7,4.24,1.82,1.66,3.03,3.63,5.99,4.49,-7.45,-5.19,2.57,3.81,3.89,4.78,-0.12,3.17,2.96,3.86,1.93
COc1cc2c(cc1Nc1nc(N3CCc4ccccc43)c3cc[nH]c3n1)N(C(=O)CN(C)C)CC2,4.16,3.44,4.36,0.89,1.19,1.31,2.24,0.19,-1.41,-3.46,-0.54,0.52,1.73,0.54,-0.96,0.88,-0.63,1.56,2.24,1.05
O=C1Nc2ccc(C(=O)c3ccco3)cc2C1=Cc1cc(Cl)c(O)c(Cl)c1,21.4,1.1,3.96,1.29,0.81,2.57,3.42,0.93,5.07,1.03,0.19,3.7,15.1,3.27,13.7,3.29,12.9,5.53,17.7,3.59
COc1cc2ncn(-c3cc(OCc4ccccc4Cl)c(C(N)=O)s3)c2cc1OC,-3.28,3.48,1.43,-1.4,-1.31,-3.29,1.37,-3.38,0.31,-7.38,-7.5,1.52,21.7,6.52,31.1,4.21,32.3,5.23,28.2,3.9
N#Cc1c(NC(=O)c2cccc3ccccc23)sc2c1CCCC2,1.23,5.02,3.74,0.12,1.16,2.52,3.41,-2.18,-9.6,7.76,1.52,4.44,5.5,4.91,2.88,3.89,3.56,5.46,3.18,2.03
CCn1c(-c2nonc2N)nc2c(C#CC(C)(C)O)nc(OC[C@@H](N)c3ccccc3)cc21,14.1,-5.15,1.43,3.89,36.3,-1.93,0.72,87,87.7,90.8,91.4,-1.82,1.65,0.8,-0.27,1.41,0.68,0.61,-0.28,0.08
